Data taken from the supplement of paper PMC3842684.

How the values were obtained:
[1] = test system: P. falciparum NF54-pfs16-GFP early (I-III) stage gametocytes; test: relative % inhibition of viable gametocyte number; higher = more gametocytocidal; conditions: stage: early (I-III) gametocyte, incubation 72 h
In short: (§1)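 Early-stage (I/IIa, day 2) or late-stage (day 8) NF54 pfs16-GFP gametocytes were isolated by magnet and plated in 384-well poly-D-lysine imaging plates at 10% parasitaemia and 0.1% haematocrit, with compound in duplicate at 5 or 0.5 µM. After 72 h at 37°C under 5% CO2 and 5% O2, MitoTracker Red was added overnight. Confocal imaging scored elongated GFP objects whose MitoTracker signal passed a cut-off as viable gametocytes. Relative inhibition was normalised against vehicle and positive-control wells on the same plate.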

[2] = test system: P. falciparum NF54-pfs16-GFP late (IV-V) stage gametocytes; test: as above; conditions: stage: late (IV-V) gametocyte, incubation 72 h
In short: as §1

Row | SMILES | relative % inhibition ([1]; 0.5 µM) [%] | relative % inhibition ([1]; 5 µM) [%] | relative % inhibition ([2]; 0.5 µM) [%] | relative % inhibition ([2]; 5 µM) [%]
1 | CCOC(=O)C1(Cc2ccccc2)CCN(Cc2cccc(OC)c2O)CC1 | 14.7 | 52.6 | -5.97 | 22.8
2 | COc1ccc(-c2cc3c(nn2)-c2ccccc2C3=O)cc1 | -10.8 | 81.1 | 87.4 | 96.1
3 | CCCCCCn1c(=N)n(CC(O)COc2cccc(C)c2)c2ccccc21 (configuration not stated) | 23 | 52 | -12.2 | 103
4 | CC(C)OCc1cc(CN2CCN(c3cccc(Cl)c3)CC2)c(O)c2ncccc12 | 10.9 | 96.4 | 8.7 | 98.4
5 | Nc1ccn(C2O[C@H](CO)[C@@H](O)[C@H]2O)c(=O)n1 (some centres not stated) | -12.7 | 9.7 | 8.91 | -10.9
6 | COc1ccccc1C(=O)ON=C(N)Cc1cccc2ccccc12 | 13.9 | 78 | 5.05 | 92.5
7 | Cc1cc(N2CCCC2)nc(Nc2ccc(NC(=O)CCc3ccccc3)cc2)n1 | 53.7 | 89.6 | 6.75 | 21
8 | CCN(CC)S(=O)(=O)c1ccc(-c2csc(Nc3ccc(C)c(C)c3)n2)cc1 | 28 | 31.5 | 42.2 | 42.2
9 | COc1ccc(C(=O)Nc2ccc(Cl)cc2C(=O)Nc2ccncc2)cc1 | -7.22 | 22.3 | -6.74 | 3.3
10 | Cc1ccc(N2C3c4ccccc4N(S(=O)(=O)c4ccc(C)cc4)C2c2ccccc2N3S(=O)(=O)c2ccc(C)cc2)cc1 | 61 | 95.1 | 95 | 98.9
11 | c1ccc(CNc2nc(Nc3ccccc3)nc3ccccc23)cc1 | 65.9 | 97 | 57.9 | 86.1
12 | O=C(Nc1ccc(N2CCCCC2)c(Cl)c1)c1ccc(Br)o1 | 5.95 | 8.62 | 6.1 | 22.2
13 | COc1ccc(C2c3ccc4ccccc4c3Oc3ncn(CCCN(C)C)c(=N)c32)cc1 (configuration not stated) | 76.2 | -22.6 | 108 | 115
14 | CC(C)CCNCC(O)Cn1c2ccccc2c2ccccc21 (configuration not stated) | 23.7 | 102 | 19 | 82.9
15 | Cc1ccc(Cn2c(N3CCC(C(=O)NCc4cccs4)CC3)nc3ccccc32)cc1 | 10.4 | 35.6 | 5.62 | 23.8
16 | COc1ccccc1CNC(=O)CCn1c(=O)[nH]c2ccsc2c1=O | 16.9 | 2.5 | -0.5 | 0
17 | CCOC(=O)c1cn(CC)c2cc(N3CCCCC3)c(F)cc2c1=O | 22 | 17 | 91.5 | 93.5

Row | SMILES | relative % inhibition ([1]; 0.5 µM) [%] | relative % inhibition ([1]; 5 µM) [%] | relative % inhibition ([2]; 0.5 µM) [%] | relative % inhibition ([2]; 5 µM) [%]
18 | COc1ccc(-c2c(C)nn3c(N)c(C#N)cnc23)cc1OC | -24.1 | 22.9 | 63.6 | 108
19 | O=C(NCc1ccco1)C1CCN(S(=O)(=O)c2ccc(Br)cc2)CC1 | -6.48 | -2.56 | 29 | 51.5
20 | COc1ccc2nc(C)cc(Nc3ccc(Cl)cc3)c2c1 | -10.1 | 13.9 | 7.89 | 11.7
21 | COc1ccc(Nc2cc(C)nc(NCc3ccccc3)n2)cc1 | -3.8 | 26.6 | -3.1 | 36
22 | CCN1CCN(c2c(C(=O)c3ccccc3)cnc3cc(OC)c(OC)cc23)CC1 | 2.47 | -13.5 | 12.1 | -8.91
23 | O=C1c2ccccc2C2=Nc3ccccc3SC(c3cccc(F)c3)C12 (configuration not stated) | 30.8 | 27.4 | 43.7 | 83.8
24 | Cc1nc2ccccc2c(O)c1CC=C(Cl)Cl | 4.23 | 3.33 | 33.4 | 49.4
25 | COc1ccc(-n2ccnc2SCC(=O)Nc2cc(C)ccc2C)c(OC)c1 | 3.61 | -5.2 | -4.39 | 15.9
26 | COc1ccc(C(=O)NC(c2ccccc2Cl)c2cc(Cl)c3cccnc3c2O)cc1 (configuration not stated) | 5.42 | 49.4 | 18.6 | 38.6
27 | CCc1c(C)c(=N)c2ccccc2n1C | -1.08 | 8.52 | -17.1 | -7.51
28 | CCC(C)NCC(O)(c1ccc(Cl)cc1)c1ccc(Cl)cc1 (configuration not stated) | 16.2 | 102 | 27.1 | 58.3
29 | CCCCCCC(O)(c1ccc(F)cc1)C(CN1CCOCC1)c1ccccc1 (configuration not stated) | -0.0307 | 47.2 | 8.28 | 33.1
30 | O=C1c2ccc3c4c(ccc(c24)C(=O)N1CCCCO)C(=O)N(CCCCO)C3=O | -9.07 | 4.23 | 5.48 | 4.35
31 | COc1ccc(NC(=O)C2c3ccccc3C(=O)N(CC(C)C)C2c2cccs2)cc1Cl (configuration not stated) | 42.8 | 90.9 | 54.9 | 66
32 | Cc1cc(C)c2c(c1)OCN(Cc1ccccc1Cl)C2 | 59.9 | 93.6 | 31.1 | 47.8
33 | COC(=O)c1ccc(C2C3=C(O)CC(c4ccc(F)cc4)CC3=Nc3ccccc3N2C(=O)c2ccccc2)cc1 (configuration not stated) | 26.9 | 103 | 88.6 | 98.4
